p53ts 32C kill: qHTS Screen for Compounds that Selectively Target Cancer Cells with p53 Mutations: Cytotoxicity of p53ts Cells at the Permissive Temperature; H1299-p53A138V at 32C, ATP luminescence viability, 24 h; Potency, µM (top dose mostly 46.1 µM), for the others: at the top dose activity change, negative = cytotoxicity, most hits filed as cytotoxic; 130,000 compounds, 0.93% hits;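 note: 0% = DMSO and -100% = full killing by reference compound; nearly all actives have a fitted effect of over 55% in size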
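H1299-p53 A138V cells (temperature-sensitive p53) exposed 24 h to up to 46 uM compound at 32C, where p53 is wild-type in conformation. Viability read as ATP luminescence and normalised to DMSO and 100 uM tamoxifen. AC50 fitted with the Hill equation.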
IkB signaling: IkB Signaling; ABC-DLBCL IkBa-CBG/CBR dual luciferase ratio, 4 h; response scale: scaled: untreated 0%, proteasome inhibitor 100%; Potency, µM (series often up to 57.1 µM), without a hit: at the highest dose IkBa stabilization activation; 110,000 compounds, 0.04% hits; AID 445, 2006; active = well fitted curve in the direction sought with a large enough effect in the signal ratio, not every such curve was filed as active; inconclusive = small, poorly fitted or top-dose-only effect, or a change in a side signal; the % refers to the signal ratio;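 note: the direction sought is a rising ratio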
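Luminescence ratio of IκBα-fused green versus native red beetle luciferase in OCI-Ly3 cells, 4 h post-doxycycline with compound; red signal alone, scaled from basal (0%) to zero light (-100%), flagged nonspecific or cytotoxic effects.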
p53ts 39C kill: qHTS Screen for Compounds that Selectively Target Cancer Cells with p53 Mutations: Cytotoxicity of p53ts Cells at the Nonpermissive Temperature; H1299-p53A138V viability at 39C, ATP luminescence, 24 h; Potency, µM (top dose mostly 46.1 µM), inactives show at the top dose activity change, negative = cell killing, actives largely listed as cytotoxic; 130,000 compounds, 1.5% hits; AID 902, 2007; note: % is set by controls: 0 for no effect and ±100 for the full control effect; nearly all actives have a fitted effect of over 55% in size
Imprint erasure: qHTS Assay for Compounds that Induce Erasure of Genomic Imprints. AID 1948, 2009. mouse ES Peg3-LacZ reporter, beta-gal luminescence, 40 h. Potency, µM (highest dose often 60.7 µM), inactives show top-dose activity change, positive = activation, most hits filed as activators. 110,000 compounds, 0.02% hits
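Each well holds 300 Peg3LacZ-Neo (maternal) female ES cells incubated 40 h at 37C, 5% CO2. LacZ is measured by BetaGlo luminescence, with AC50 and maximum efficacy derived from dose-response curves.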
The depositor's hits bear a star; ? = inconclusive; . = no result shown; ! = a repeat was not active; [ ] = another dose, or the depositor's remark. Sampled rows, rich in hits. Any-hit rate of the full collection: about 1.6%. Unless noted, calls come from the whole dose curve; as a rule, active = well fitted curve in the direction sought with a large enough effect; inconclusive = small, poorly fitted or top-dose-only effect, or another doubt; inactive = no such curve, though single readings can be large; an effect the other way counts as inactive or inconclusive. Potency is the fitted concentration of half-maximal effect.

SMILES	p53ts 32C kill	IkB signaling	p53ts 39C kill	Imprint erasure
O=C1c2c(O)cc(O)cc2O[C@@H](c2ccc(O)c(O)c2)[C@H]1O	1%	2%	21%	.
Oc1ccc(O)cc1	-2%	2%	12%	10µM*
Cc1ccc(NC(=O)c2cnn3c(C(F)F)cc(-c4ccccc4)nc23)cc1F	-4%	0%	8%	-5%[10.9 µM]
Cc1cccc(NC(=O)CSc2ncc(-c3ccc(Br)cc3)[nH]2)c1	?	?	13µM*	27%[10.9 µM]
CCCCC#CC1C=CC(OC(C)=O)C(COC(C)=O)O1 (configuration not stated)	7%[9.22 µM]	.	-4%[9.22 µM]	.
O=c1cc(-c2ccccc2)oc2cc(O[C@@H]3O[C@H](CO)[C@@H](O)[C@H](O)[C@H]3O)c(O)c(O)c12	-14%	.	-6%	-19%
Cn1c(=O)c2cc(C(=O)NC3CCCCCC3)sc2c2ccccc21	?	1%	7.9µM*	-10%[10.9 µM]
CN(C)CCN(Cc1ccco1)C(=O)c1oc2ccccc2c1NC(=O)c1cccc(F)c1	-8%	-3%	10µM*	?
O=C(Nc1nc2c(F)cccc2s1)c1ccc2c(c1)OCCO2	10µM*	?	5µM*	-30%[10.9 µM]
O=C(NC1=NCCS1)Nc1ccccc1	10µM*	5%	16µM*	-87%
Cc1ccc(OC(=O)c2cc(-c3ccc4c(c3)OCCO4)on2)c(C)c1	20µM*	2%	13µM*	-16%[10.9 µM]
CN(C)CC(C)(C)CNC(=O)c1ccc(-n2c(=O)c(=O)[nH]c3ccccc32)cc1	4%	.	0%	.
CCC(C)S(=O)(=O)c1oc(-c2cccs2)nc1S(=O)(=O)c1ccccc1 (configuration not stated)	6.3µM*	?	1µM*	-38%[10.9 µM]
O=C1OC(O)C(C(Cl)Cl)=C1Cl (configuration not stated)	5%[1.84 µM]	?	-18%	-23%
NC(=O)c1ccccc1N/C=C/C(=O)c1ccccc1	5µM*	?	10µM*	-87%
CC(=O)OC(C)(C)N=Nc1ccc(Br)cc1	.	0%[11.4 µM]	.	.
Cc1ccc(NS(=O)(=O)c2cc(C(=O)O)ccc2Cl)cc1C	-1%	.	3%	.
CC(C)CS(=O)(=O)c1oc(-c2ccc(F)cc2)nc1S(=O)(=O)c1ccccc1	10µM*	?	2.5µM*	-42%[10.9 µM]
CCC1=C(C[C@H]2NCCc3ccccc32)C[C@@H]2c3cc(OC)c(OC)cc3CCN2C1	11%[9.22 µM]	?	-14%[9.22 µM]	-52%[10.9 µM]
C/C(=N/Nc1ccc2ccccc2n1)c1ccccc1O	3.2µM*	?	2.5µM*	-56%[10.9 µM]
NCCCCCCNS(=O)(=O)c1ccc2c(Cl)cccc2c1	17%	?	32µM*	-17%
Cc1ccc(O)c(NC(=O)c2cc(-c3ccc4c(c3)OCO4)on2)c1	?	?	?	-43%[10.9 µM]
CCOc1ccc(NC(=O)c2ccccc2O)cc1	7.9µM*	?	7.9µM*	-67%
FC(F)(F)c1ccccc1-c1ccc2ncnc(NCc3cccnc3)c2c1	4%	5%[11.4 µM]	-9%	-20%
CCCCNc1c(C(=O)OCC)c(C)nc2c1cnn2CC	37%	?	16µM*!	-15%
SMILES	p53ts 32C kill	IkB signaling	p53ts 39C kill	Imprint erasure
CC(=O)c1cccc(NC(=O)c2cc(-c3ccc4c(c3)OCCO4)on2)c1	1.3µM*	?	2.5µM*	-8%[10.9 µM]
COc1ccc(-c2ccc3c(N)c(C(=O)c4ccc(OC)c(OC)c4)sc3n2)cc1	-23%	?	?	18%[10.9 µM]
Cn1nnc(NC(=O)c2ccc(C(C)(C)C)cc2)n1	10µM*	0%	7.9µM*	-38%
Cc1ccc(C(=O)C2CCNCC2)cc1	-9%	-4%	-7%	-48%
Cc1ccc2nc(-c3ccc(NC(=O)C(F)(F)F)cc3)sc2c1	3.2µM*	3%	1.6µM*	-61%[10.9 µM]
COc1ccc(C(=O)Nc2ccc(C)cn2)c(OC)c1	0.5µM*	?	0.63µM*	-89%
Cc1ccc(NS(=O)(=O)c2ccc3nc(-c4ccccc4)[nH]c3c2)cc1Cl	?	?	13µM*	-15%[10.9 µM]
CN(C)c1ccc(-c2nc(-n3ccnc3)c3ccccc3n2)cc1	10µM*	-1%[11.4 µM]	13µM*	-79%
CN(C)c1ccc(Nc2nc(-c3cccnc3)cs2)cc1	3.2µM*	2%	3.2µM*	-87%
CCCCC/C=C\C[C@H](O)/C=C\c1cccc(C[C@H](O)CCCCO)n1	-11%	4%	3%	.
Cc1nc(NC(=O)c2ccc(Br)s2)sc1C(=O)N(C)C	13µM*	-1%	?	-48%
O=c1nc2n(c3c1oc1ccccc13)Cc1ccccc1-2	10%	0%	14%	-2%
Nc1ncnc2c1ncn2[C@@H]1O[C@H](CO)[C@H](O)[C@H]1O	.	.	.	1%
O=S(=O)(O)c1cc(N=[N+]([O-])c2cc(S(=O)(=O)O)c3ccccc3c2)cc2ccccc12	-1%[9.22 µM]	6%[11.4 µM]	-1%[9.22 µM]	-9%[10.9 µM]
C=CCNC(=O)c1ccc(OC)cc1OC	-2%	-2%	-5%	-11%
CNc1ccc(-c2nc(-c3ccccn3)no2)cc1[N+](=O)[O-]	-2%	?	-11%	-6%[10.9 µM]
CCOc1ccc(C(=O)Nc2cc(C)on2)cc1OCC	4%	-1%	-6%	-5%
COc1ccc(OC)c(-c2cc(C(=O)Nc3cnn(Cc4ccc(Cl)cc4Cl)c3)no2)c1	?	?	4µM*	-12%[10.9 µM]
O=C(NCCS(=O)(=O)N1CCN(c2ccc(F)cc2)CC1)c1cccc(C(F)(F)F)c1	-7%	?	-28%	-10%[10.9 µM]
Cc1ccc(Cn2c(CO)cnc2SCC(=O)Nc2ccc(C)c(Cl)c2)cc1	-2%	?	13µM*	-11%[10.9 µM]
Cc1ccc(Nc2c(-c3ccc(N4CCOCC4)cc3)nc3ncccn23)cc1	2%	-2%	-19%	?
Cc1c(C(=O)O)c(O)cc2c1C(=O)c1c(O)c([C@@H]3O[C@H](CO)[C@@H](O)[C@H](O)[C@@H]3O)c(O)c(O)c1C2=O	.	0%[11.4 µM]	.	.
Cc1cc(F)ccc1NC(=O)CS(=O)(=O)c1cccc2nsnc12	15%	1%	0.04µM*	-8%[10.9 µM]
Cc1ccc(CSc2nc3cccnc3n2Cc2ccc(C(=O)NCc3ccco3)cc2)cc1	5.6µM*	.	.	.
CCOc1ccc(-c2cc(C(=O)N3CCN(c4ccccn4)CC3)c3ccccc3n2)cc1	2.5µM*	2%	?	-17%
COc1ccc(-c2nc3c(c4c2CC(C)OC4)CN(CCC(C)C)CC3)cc1 (configuration not stated)	6%[9.22 µM]	.	-8%[9.22 µM]	.
COc1ccc(-c2nn3c(-c4ccccc4C)nnc3c3ccccc23)cc1	25%	4%	10µM*	5%[10.9 µM]
CCc1nnc(SCc2ccc(F)cc2Cl)c2cc3sccc3n12	3%	-3%	7%	-13%[10.9 µM]

Source: PubChem BioAssay (National Center for Advancing Translational Sciences (NCATS))
